Laboratory results from PubChem BioAssay (NCATS).
Results filed as inconclusive are left out. Unmarked numbers belong to inactive results. The call rests on the fitted dose curve; in most records, active means well fitted activation curve with a large enough effect; inconclusive means small, poorly fitted or top-dose-only effect; inactive means no such curve, though single readings can be large or run the other way. Residues, ends and D or L forms follow the SMILES beside them. *: point of attachment. Cbz = O=C(OCc1ccccc1)*

experiment: qHTS for Activators of Parkin Expression: LOPAC Validation Assay (FLuc Reporter) (AID 720573); conditions: Cell line, PRKN promoter firefly luciferase reporter; series mostly up to 46.1 µM; activation: at the top concentration
How it was run: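 Cells seeded, 24 h; compounds pinned, 7-pt dose response; 24 h at 37 C/5% CO2; volume reduced; FLuc reagent 10 min RT; luminescence read. Normalization: DMSO = 0, positive control = 100%.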

Question: For `c1ccc(C(NCc2cccnc2)(c2ccccc2)c2ccccc2)cc1`, which “activation” value is on record?
Answer: -8.84%

Question: With `COc1cc(CC(=O)O)ccc1O` as the compound, how does the “activation” value read?
Answer: -5.85%

Question: For `NOCC(=O)O`, which “activation” value is on record?
Answer: -2.88%

Question: Which “activation” value does the source give for `CC(=O)/C(C)=N/O` here?
Answer: -8.26%

Question: For `COC(=O)C(N)Cc1ccc(Cl)cc1` (stereo unspecified), which “activation” value is on record?
Answer: -5.31%

Question: Which “activation” value does the source give for `C[C@H](NC(=O)/C(C#N)=C/c1ccc(O)c(O)c1)c1ccccc1` here?
Answer: 6.08%

Question: For `Nc1nc2c(nc(Br)n2C2OC3COP(=O)(O)O[C@@H]3C2O)c(=O)[nH]1` (stereo partly specified), which “activation” value is on record?
Answer: 1.33%

Question: With `CC(O)C(O)[C@H]1CNc2nc(N)[nH]c(=O)c2N1` (stereo partly specified) as the compound, how does the “activation” value read?
Answer: 0.24%

Question: For `CC(C)[C@H](NC(=O)OCc1ccccc1)C(=O)N[C@H](C=O)Cc1ccccc1` (Cbz-Val-Phe-aldehyde), which “activation” value is on record?
Answer: -0.61%

Question: With `N=C(N)c1ccc(N)cc1` as the compound, how does the “activation” value read?
Answer: -8.92%

Question: Which “activation” value does the source give for `COc1cc(/C=C(\C#N)C(=O)Nc2nnc(C(F)(F)F)s2)ccc1OCc1ccc(C(F)(F)F)cc1C(F)(F)F` here?
Answer: -3.6%

Question: For `Cc1cc2c(cc1Cl)N(C(=O)Nc1ccnc3ccccc13)CC2`, which “activation” value is on record?
Answer: -8.13%

Question: Which “activation” value does the source give for `c1ccc(C(NCCNC(c2ccccc2)c2ccccc2)c2ccccc2)cc1` here?
Answer: 3.85%

Question: Which “activation” value does the source give for `N[C@H](C(=O)O)c1cc(O)cc(O)c1` here?
Answer: -2.61%

Question: Which “activation” value does the source give for `O=C(O)c1ccccc1Nc1ccccc1` here?
Answer: 2.18%

Question: With `NC1CCN(O)C1=O` (stereo unspecified) as the compound, how does the “activation” value read?
Answer: -6.59%

Question: Which “activation” value does the source give for `CC(C)(CO)Cc1cc(C(C)(C)C)c(O)c(C(C)(C)C)c1` here?
Answer: -0.679%

Question: For `S=C(S)N1CCCC1`, which “activation” value is on record?
Answer: -11.3%

Question: With `COc1ccc(CCn2nnnc2C2(c3ccc(C)cc3)CC2)cc1` as the compound, how does the “activation” value read?
Answer: -4.05%

Question: With `N[C@@H](CCCC(=O)O)C(=O)O` as the compound, how does the “activation” value read?
Answer: -6.8%

Question: With `[N-]=[N+]=Nc1ccc(C(=O)CSC[C@H](NC(=O)CC[C@H](N)C(=O)O)C(=O)NCC(=O)O)cc1` as the compound, how does the “activation” value read?
Answer: -4.2%

Question: For `COc1ccc(CCN(C)CCc2ccc(OC)c(OC)c2)cc1OC`, which “activation” value is on record?
Answer: -1.18%

Question: For `CCn1c(=O)[nH]c2cc(Cl)c(Cl)cc21`, which “activation” value is on record?
Answer: 9.47%

Question: With `Clc1nccc2c1ccc1ccccc12` as the compound, how does the “activation” value read?
Answer: 19%

Question: For `CCSC(=N)N`, which “activation” value is on record?
Answer: -2.85%

Question: For `CCCn1c(=O)c2c(ncn2C)n(CCC)c1=O`, which “activation” value is on record?
Answer: 1.83%

Question: With `Cn1c(=O)c2[nH]c(-c3ccc(S(=O)(=O)O)cc3)nc2n(C)c1=O` as the compound, how does the “activation” value read?
Answer: -8.52%

Question: With `Cc1ccc2c(c1)C(N1CCN(C)CC1)=Nc1cccnc1N2` as the compound, how does the “activation” value read?
Answer: -0.314%

Question: Which “activation” value does the source give for `N=C(N)SCCN` here?
Answer: -13%

Question: Which “activation” value does the source give for `CC(/C=C/c1cccc(Oc2ccc(F)cc2)c1)N(O)C(N)=O` (stereo unspecified) here?
Answer: 1.9%

Question: For `CCCCCCCCCCC/C=C\C(C)(C)/C=C\CCCC(=O)O`, which “activation” value is on record?
Answer: -3.53%

Question: With `O=c1[nH]ccc2c(O)cccc12` as the compound, how does the “activation” value read?
Answer: 3.9%

Question: With `N#CC(C#N)=C(N)/C(C#N)=C/c1ccc(O)cc1` as the compound, how does the “activation” value read?
Answer: -1.82%

Question: Which “activation” value does the source give for `NC1C=CC=C(C(=O)O)C1` (stereo unspecified) here?
Answer: -4.94%

Question: With `COC(=O)[C@H](NC(=O)c1cc(-c2ccccc2)nc2ccccc12)c1ccccc1` as the compound, how does the “activation” value read?
Answer: -4.64%

Question: For `CN1CCN(c2nc3cc(C(F)(F)F)ccc3n3cccc23)CC1`, which “activation” value is on record?
Answer: -13%
